In ChEMBL document CHEMBL4513146, “CO-ADD screening of Karazin Kharkiv National University (Ukraine) compounds”:
Results with a measured potency or affinity are listed apart.

Columns and labels:
[1] = tested on: Klebsiella pneumoniae; conditions: Concentration 32 ug.mL-1;; ASSAY_TEST Inhibition of Bacterial Growth; detection method Absorption (OD600); MEDIA CAMHB; plate type 384well; NBS; CORNING #3640; time 18 hr
[2] = tested on: Candida albicans; conditions: Concentration 32 ug.mL-1; ASSAY_TEST Inhibition of Fungal Growth; detection method Absorption (OD530)
[3] = tested on: Cryptococcus neoformans; conditions: Concentration 32 ug.mL-1; ASSAY_TEST Inhibition of Fungal Growth; detection method Resazurin; Absorption (OD600-OD570); plate type 384well; NBS; CORNING #3640

Compound | Inhibition [1] [%] | Inhibition [2] [%] | Inhibition [3] [%]
Cc1ccc(Oc2nc3ccccc3n3c(=O)n(CC(=O)Nc4cccc(C(F)(F)F)c4)nc23)cc1 | 8.2 | 1.82 | -21.42
COc1cccc(CN(c2ccc(C(C)C)cc2)S(=O)(=O)c2cccn3cnnc23)c1 | 13.52 | 10.84 | -11.09
CC(C)(C)OC(=O)N1CCC(NC(=O)CCc2nnc3ccc(-c4ccccc4)nn23)CC1 | 12.09 | 0.97 | -4.02
CCCCOc1ccc(-c2cc3c4nnc(SCC(=O)Nc5cc(F)ccc5C)n4ccn3n2)cc1 | -4.04 | 9.93 | -31.79
Cc1cc2nn(CC(=O)Nc3cc(F)ccc3C)c(=O)n2c(Nc2ccc(C)c(F)c2)n1 | 11.43 | 3.99 | -7.37
COc1cccc(N(Cc2ccc(F)cc2)S(=O)(=O)c2ccc3nncn3c2)c1 | -3.46 | 1.11 | -15.36
Cc1ccc(-c2cc3c4nnc(SCC(=O)Nc5ccc(C#N)cc5)n4ccn3n2)cc1 | 4.89 | 0.36 | -27.44
COc1ccc(C)cc1NC(=O)Cn1nc2cc(C)nc(Nc3ccc(F)cc3)n2c1=O | 2.21 | 2.84 | -7.79
O=C(CSc1nnc2c(=O)n(-c3ccc(Br)cc3)ccn12)Nc1cccc(Cl)c1 | 6.37 | 6.02 | -15.78
COc1cccc(NC(=O)Cn2nc3ccc(-c4ccc(C)c(C)c4)nn3c2=O)c1 | -6.86 | 8.09 | -10.05
